# According to PubChem BioAssay (NCI):
# Compounds without any hit were thinned out: in the full panel of roughly 79,000, 15% have a hit. Values without a mark were called inactive. Calls of active or inactive are those of the source. Cut-off read from the data, not from the text of the source: active = growth inhibition above about 70%; inactive = the rest.
# Legend:
# [1] = NCI Yeast Anticancer Drug Screen. Data for the rad52 strain (AID 147);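 note: 0% = growth of vehicle-treated control cultures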; details: S. cerevisiae rad52 mutant growth inhibition, hits give high values
# How it was run: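 Vehicle-treated cultures served as the reference for growth inhibition of compound-exposed yeast bearing a DNA repair mutation.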
# [2] = NCI Yeast Anticancer Drug Screen. Data for the wt1 strain (AID 149);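 note: 0% = growth of vehicle-treated wt1 cultures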; details: S. cerevisiae wt1 strain (SPY 50644) growth inhibition, hits give high values
# How it was run: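 wt1 yeast, compound-treated; % growth inhibition vs vehicle control.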
# [3] = NCI Yeast Anticancer Drug Screen. Data for the rad50EPP+ strain (AID 151);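 note: 0% = growth of vehicle-treated control cultures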; details: S. cerevisiae rad50 mutant strain, hits give high values
# How it was run: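 In this screen, rad50EPP+ yeast were exposed to compounds. Growth inhibition was scored against vehicle-treated controls.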
# [4] = NCI Yeast Anticancer Drug Screen. Data for the mgt1 strain (AID 153); details: S. cerevisiae mgt1 mutant growth inhibition, hits give high values
# How it was run: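 mgt1 strain exposed; growth vs vehicle control recorded as inhibition.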
# [5] = NCI Yeast Anticancer Drug Screen. Data for the rad50 strain (AID 155);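 note: 0% = growth of vehicle-only cultures of the same strain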; details: S. cerevisiae rad50 strain growth inhibition, hits give high values
# How it was run: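 Genetically altered yeast (DNA repair pathway); compound treatment; growth inhibition vs vehicle ctrl.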
# [6] = NCI Yeast Anticancer Drug Screen. Data for the mec2-1 strain (AID 157); details: S. cerevisiae mec2-1 strain, hits give high values
# How it was run: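 Vehicle-treated cultures served as reference for growth inhibition of compound-exposed mec2-1 yeast.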
# [7] = NCI Yeast Anticancer Drug Screen. Data for the rad14 strain (AID 159);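 note: 0% = growth of vehicle-treated control cultures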; details: S. cerevisiae rad14 strain growth inhibition, hits give high values
# How it was run: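 Test compounds were applied to a repair-deficient yeast strain. Its growth was then compared with that of cultures given vehicle alone, and inhibition was expressed relative to those controls.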
# [8] = NCI Yeast Anticancer Drug Screen. Data for the sgs1 mgt1 strain (AID 161);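 note: 0% = growth of cultures given vehicle only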; details: S. cerevisiae sgs1 mgt1 strain, hits give high values
# How it was run: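 Test agents were incubated with a DNA-repair-mutant yeast strain. Growth was then read and compared against vehicle-treated controls.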
# [9] = NCI Yeast Anticancer Drug Screen. Data for the CLN2oe strain (AID 163);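 note: 0% = growth of vehicle-only control cultures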; details: S. cerevisiae CLN2oe strain, hits give high values
# How it was run: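 Inhibition relative to vehicle-treated yeast is reported. Cells: strain with genetic alteration in cell-cycle control, grown with compound.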
# [10] = NCI Yeast Anticancer Drug Screen. Data for the cln2 rad14 strain (AID 165);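 note: 0% = growth equal to vehicle treated cultures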; details: S. cerevisiae cln2 rad14 strain, hits give high values
# How it was run: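 Each compound was tested on cln2 rad14 yeast. Inhibition of growth was calculated against vehicle-exposed controls.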
# [11] = NCI Yeast Anticancer Drug Screen. Data for the bub3 strain (AID 167); details: S. cerevisiae bub3 mutant strain, hits give high values
# How it was run: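 Yeast carrying a defined mutation is treated with each compound, and growth is compared with that of vehicle-exposed cells to give inhibition.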
# [12] = NCI Yeast Anticancer Drug Screen. Data for the wt2 strain (AID 169);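 note: 0% = growth of vehicle-treated yeast cultures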; details: S. cerevisiae wt2 strain growth inhibition, hits give high values
# How it was run: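 Inhibition of yeast growth was determined after compound treatment, normalised to controls receiving only vehicle.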
# [13] = NCI Yeast Anticancer Drug Screen. Data for the mlh1 strain (AID 171);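 note: 0% = growth of vehicle-treated control cultures of the same strain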; details: S. cerevisiae mlh1 strain growth inhibition, hits give high values
# How it was run: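 Vehicle-normalised growth inhibition of a repair- or checkpoint-altered yeast strain following compound treatment.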
# [14] = NCI Yeast Anticancer Drug Screen. Data for the sgs1 strain (AID 173);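 note: 0% = growth of vehicle-only control cultures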; details: S. cerevisiae sgs1 mutant, hits give high values
# How it was run: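 Screen format: yeast with repair or checkpoint alterations, compound exposure, growth read relative to vehicle.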
# [15] = NCI Yeast Anticancer Drug Screen. Data for the mlh1 rad18 strain (AID 175); details: S. cerevisiae mlh1 rad18 strain growth inhibition, hits give high values
# How it was run: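 Vehicle-treated cultures served as the reference for growth inhibition in a yeast strain carrying DNA damage repair alterations exposed to each compound.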
# [16] = NCI Yeast Anticancer Drug Screen. Data for the rad18 strain (AID 177); details: S. cerevisiae rad18 mutant growth inhibition, hits give high values
# How it was run: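 Test articles were incubated with altered yeast defective in DNA damage repair. Results are given as inhibition of growth versus vehicle.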
# [17] = at 5.0 µM (retest, dose inferred, filed as 0.5)
# [18] = at 50.0 µM (retest, dose inferred, filed as 5.0)
compound,measurement,setting,value
O=C(NCCCNCCCNC(=O)c1cc(-c2ccccc2)nc2ccccc12)c1cc(-c2ccccc2)nc2ccccc12,growth inhibition,[1]; at 1.2 µM,-4%
same,growth inhibition,[1]; at 3.7 µM,-2%
same,growth inhibition,[1]; at 11.0 µM,-4%
same,growth inhibition,[1]; at 33.0 µM,6%
same,growth inhibition,[1]; at 100.0 µM,11%
same,growth inhibition,[2]; at 1.2 µM,-1%
same,growth inhibition,[2]; at 3.7 µM,-1%
same,growth inhibition,[2]; at 11.0 µM,-3%
same,growth inhibition,[2]; at 33.0 µM,-2%
same,growth inhibition,[2]; at 100.0 µM,-5%
same,growth inhibition,[3]; at 1.2 µM,-1%
same,growth inhibition,[3]; at 3.7 µM,5%
same,growth inhibition,[3]; at 11.0 µM,14%
same,growth inhibition,[3]; at 33.0 µM,24%
same,growth inhibition,[3]; at 100.0 µM,19%
same,growth inhibition,[4]; at 1.2 µM,-2%
same,growth inhibition,[4]; at 3.7 µM,-1%
same,growth inhibition,[4]; at 11.0 µM,-3%
same,growth inhibition,[4]; at 33.0 µM,20%
same,growth inhibition,[4]; at 100.0 µM,61%
same,growth inhibition,[5]; at 1.2 µM,-3%
same,growth inhibition,[5]; at 3.7 µM,-2%
same,growth inhibition,[5]; [17],-13%
same,growth inhibition,[5]; at 11.0 µM,-4%
same,growth inhibition,[5]; at 33.0 µM,27%
same,growth inhibition,[5]; [18],54%
same,growth inhibition,[5]; at 50.0 µM,37.3%
same,growth inhibition,[5]; at 100.0 µM,51%
same,growth inhibition,[6]; at 1.2 µM,-2%
same,growth inhibition,[6]; at 3.7 µM,-4%
same,growth inhibition,[6]; [17],-11%
same,growth inhibition,[6]; at 11.0 µM,-5%
same,growth inhibition,[6]; at 33.0 µM,10%
same,growth inhibition,[6]; [18],19%
same,growth inhibition,[6]; at 50.0 µM,37.7%
same,growth inhibition,[6]; at 100.0 µM,47%
same,growth inhibition,[7]; at 1.2 µM,-1%
same,growth inhibition,[7]; at 3.7 µM,-1%
same,growth inhibition,[7]; at 11.0 µM,4%
same,growth inhibition,[7]; at 33.0 µM,58%
same,growth inhibition,[7]; at 100.0 µM,82% (active)
same,growth inhibition,[8]; [17],0%
same,growth inhibition,[8]; [18],-8%
same,growth inhibition,[8]; at 50.0 µM,56.2%
same,growth inhibition,[9]; at 1.2 µM,-3%
same,growth inhibition,[9]; at 3.7 µM,-1%
same,growth inhibition,[9]; at 11.0 µM,-4%
same,growth inhibition,[9]; at 33.0 µM,14%
same,growth inhibition,[9]; at 100.0 µM,24%
same,growth inhibition,[10]; [17],40%
same,growth inhibition,[10]; [18],42%
same,growth inhibition,[10]; at 50.0 µM,37.8%
same,growth inhibition,[11]; at 1.2 µM,-3%
same,growth inhibition,[11]; at 3.7 µM,-1%
same,growth inhibition,[11]; [17],3%
same,growth inhibition,[11]; at 11.0 µM,-1%
same,growth inhibition,[11]; at 33.0 µM,11%
same,growth inhibition,[11]; [18],58%
same,growth inhibition,[11]; at 50.0 µM,64.1%
same,growth inhibition,[11]; at 100.0 µM,44%
same,growth inhibition,[12]; at 1.2 µM,-3%
same,growth inhibition,[12]; at 3.7 µM,-4%
same,growth inhibition,[12]; at 11.0 µM,-4%
same,growth inhibition,[12]; at 33.0 µM,1%
same,growth inhibition,[12]; at 100.0 µM,11%
same,growth inhibition,[13]; at 1.2 µM,-4%
same,growth inhibition,[13]; at 3.7 µM,-1%
same,growth inhibition,[13]; at 11.0 µM,-1%
same,growth inhibition,[13]; at 33.0 µM,16%
same,growth inhibition,[13]; at 100.0 µM,46%
same,growth inhibition,[14]; at 1.2 µM,-3%
same,growth inhibition,[14]; at 3.7 µM,-2%
same,growth inhibition,[14]; at 11.0 µM,-1%
same,growth inhibition,[14]; at 33.0 µM,7%
same,growth inhibition,[14]; at 100.0 µM,11%
same,growth inhibition,[15]; [17],17%
same,growth inhibition,[15]; [18],78% (active)
same,growth inhibition,[15]; at 50.0 µM,89.4% (active)
same,growth inhibition,[16]; at 1.2 µM,-4%
same,growth inhibition,[16]; at 3.7 µM,-3%
same,growth inhibition,[16]; at 11.0 µM,-4%
same,growth inhibition,[16]; at 33.0 µM,13%
same,growth inhibition,[16]; at 100.0 µM,34%
COc1cccc2nc3ccccc3nc12,growth inhibition,[1]; at 1.2 µM,1%
same,growth inhibition,[1]; at 3.7 µM,7%
same,growth inhibition,[1]; at 11.0 µM,34%
same,growth inhibition,[1]; at 33.0 µM,90% (active)
same,growth inhibition,[1]; at 100.0 µM,97% (active)
same,growth inhibition,[2]; at 1.2 µM,-2%
same,growth inhibition,[2]; at 3.7 µM,-2%
same,growth inhibition,[2]; at 11.0 µM,3%
same,growth inhibition,[2]; at 33.0 µM,45%
same,growth inhibition,[2]; at 100.0 µM,91% (active)
same,growth inhibition,[3]; at 1.2 µM,1%
same,growth inhibition,[3]; at 3.7 µM,8%
same,growth inhibition,[3]; at 11.0 µM,34%
same,growth inhibition,[3]; at 33.0 µM,79% (active)
same,growth inhibition,[3]; at 100.0 µM,94% (active)
same,growth inhibition,[4]; at 1.2 µM,1%
same,growth inhibition,[4]; at 3.7 µM,1%
same,growth inhibition,[4]; at 11.0 µM,6%
same,growth inhibition,[4]; at 33.0 µM,75% (active)
same,growth inhibition,[4]; at 100.0 µM,95% (active)
same,growth inhibition,[5]; at 1.2 µM,2%
same,growth inhibition,[5]; at 3.7 µM,15%
same,growth inhibition,[5]; [17],-22%
same,growth inhibition,[5]; at 11.0 µM,45%
same,growth inhibition,[5]; at 33.0 µM,91% (active)
same,growth inhibition,[5]; [18],65%
same,growth inhibition,[5]; at 50.0 µM,83.6% (active)
same,growth inhibition,[5]; at 100.0 µM,97% (active)
same,growth inhibition,[6]; at 1.2 µM,-2%
same,growth inhibition,[6]; at 3.7 µM,2%
same,growth inhibition,[6]; [17],-5%
same,growth inhibition,[6]; at 11.0 µM,4%
same,growth inhibition,[6]; at 33.0 µM,35%
same,growth inhibition,[6]; [18],17%
same,growth inhibition,[6]; at 50.0 µM,31.3%
same,growth inhibition,[6]; at 100.0 µM,89% (active)
same,growth inhibition,[7]; at 1.2 µM,-2%
same,growth inhibition,[7]; at 3.7 µM,0%
same,growth inhibition,[7]; at 11.0 µM,2%
same,growth inhibition,[7]; at 33.0 µM,30%
same,growth inhibition,[7]; at 100.0 µM,82% (active)
same,growth inhibition,[8]; [17],-19%
same,growth inhibition,[8]; [18],5%
same,growth inhibition,[8]; at 50.0 µM,4.55%
same,growth inhibition,[9]; at 1.2 µM,0%
same,growth inhibition,[9]; at 3.7 µM,1%
same,growth inhibition,[9]; at 11.0 µM,1%
same,growth inhibition,[9]; at 33.0 µM,48%
same,growth inhibition,[9]; at 100.0 µM,91% (active)
same,growth inhibition,[10]; [17],-14%
same,growth inhibition,[10]; [18],18%
same,growth inhibition,[10]; at 50.0 µM,9.4%
same,growth inhibition,[11]; at 1.2 µM,1%
same,growth inhibition,[11]; at 3.7 µM,-11%
same,growth inhibition,[11]; [17],-25%
same,growth inhibition,[11]; at 11.0 µM,2%
same,growth inhibition,[11]; at 33.0 µM,56%
same,growth inhibition,[11]; [18],19%
same,growth inhibition,[11]; at 50.0 µM,24.9%
same,growth inhibition,[11]; at 100.0 µM,94% (active)
same,growth inhibition,[12]; at 1.2 µM,-2%
same,growth inhibition,[12]; at 3.7 µM,-1%
same,growth inhibition,[12]; at 11.0 µM,8%
same,growth inhibition,[12]; at 33.0 µM,50%
same,growth inhibition,[12]; at 100.0 µM,96% (active)
same,growth inhibition,[13]; at 1.2 µM,0%
same,growth inhibition,[13]; at 3.7 µM,3%
same,growth inhibition,[13]; at 11.0 µM,-2%
same,growth inhibition,[13]; at 33.0 µM,51%
same,growth inhibition,[13]; at 100.0 µM,97% (active)
same,growth inhibition,[14]; at 1.2 µM,-6%
same,growth inhibition,[14]; at 3.7 µM,-8%
same,growth inhibition,[14]; at 11.0 µM,0%
same,growth inhibition,[14]; at 33.0 µM,38%
same,growth inhibition,[14]; at 100.0 µM,88% (active)
same,growth inhibition,[15]; [17],-3%
same,growth inhibition,[15]; [18],36%
same,growth inhibition,[15]; at 50.0 µM,43.1%
same,growth inhibition,[16]; at 1.2 µM,-3%
same,growth inhibition,[16]; at 3.7 µM,-2%
same,growth inhibition,[16]; at 11.0 µM,16%
same,growth inhibition,[16]; at 33.0 µM,84% (active)
same,growth inhibition,[16]; at 100.0 µM,95% (active)
